This is part of a sample that, as a whole, favours compounds with a hit. Of some 83,000 tested, about 20% had one in any assay.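 Results are percent growth after 48 hours of single-concentration exposure. 100 means growth as in untreated cells, lower positive values show inhibition; negative values down to -100 show cell death.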 Calls of active or inactive are those of the source.
The compounds below were run on PC-3 prostate (assay: NCI-60 one-dose screen, 48 h (100 = growth as untreated, 0 = no growth, -100 = all killed)). Conditions: 10 µM unless noted.
Procedure: Growth inhibition of the PC-3 human tumor cell line is measured as a screen for anti-cancer activity. Cells are grown in 96 well plates and exposed to the test compound for 48 hours. Compounds are tested at a single concentration, which is 10^-5 M for most compounds. The reported endpoint is percent growth (GI% or GIPRCNT), where numbers from 0 - 100% represent growth inhibition, and numbers from -100% - 0 represent cell death. For example, a value of 40 represents 60% growth inhibition. A value of 0 means no net growth occurred over the course of the experiment. A value of -40 indicates 40% of cells at the beginning of the experiment died by the end of the experiment. A value of -100 means all cells are dead at the end of the experiment.
NCI-60 Human Tumor Cell Lines Screen was performed using the standard one-dose NCI protocol, which is described in more detail at https://dtp.cancer.gov/discovery_development/nci-60/default.htm.
Compounds with GIPRCNT values below 10 were considered active. Activity score was based on GIPRCNT using the following formula: […]
Score is 0 for GIPRCNT values of 100 or above, 50 for GIPRCNT values of 0, and 100 for GIPRCNT values of -100.

Row | Structure (SMILES) | growth
1 | COc1ccc2c(c1)/C(=C/c1c(-c3cc(OC)c(OC)c(OC)c3Br)nc3sccn13)C(=O)N2 | 82.6% (inactive)
2 | COc1ccc(-c2nn(-c3ccc(NC(=O)Nc4cc(C(F)(F)F)cc(C(F)(F)F)c4)cc3)cc2-c2ccncc2)cc1Cl | 3.33% (active)
3 | Cc1ccc(Cn2cc(COc3ccc4c5ccnc(C)c5n(CCCc5ccccc5)c4c3)nn2)cc1 | 81.4% (inactive)
4 | COc1ccc(C2=NN(C(=O)COc3ccc(Cl)cc3)C(O)(c3cc(F)c(Cl)cc3Cl)C2)cc1OC (stereo not given) | 32.1% (inactive)
5 | CCC(C)Nc1ccc(N)cc1 (stereo not given) | 6.03% (active)
6 | Fc1ccc(/C=N/n2c(-c3cc(Cl)cc(Cl)c3Cl)nn(CNc3ccc(Cl)nn3)c2=S)cc1 | 86.7% (inactive)
7 | Nc1nc(-c2cc3c(cc2Cl)NC(=O)/C3=C/c2ccc(Cl)cc2)cs1 | 32.6% (inactive)
8 | CCc1c(C)c2cc3c(c(C)c2oc1=O)OCC(=O)N3 | 80.4% (inactive)
9 | N#Cc1c(N)nc(Cl)c(C#N)c1C(=O)c1ccccc1 | 37.5% (inactive)
10 | c1ccc(-c2nc3sc(C(c4ccccc4)c4ccccc4)nn3c2-c2ccccc2)cc1 | 78.7% (inactive)
11 | CC/C(=C(\CC)c1ccc(OCCN(CC)CC)cc1)c1ccc(OCCN(CC)CC)cc1 | 29% (inactive)
12 | FC(F)(F)c1cn(CCN2CCOCC2)c2ncnc(Cl)c12 | 28.1% (inactive)
13 | CCOC(=O)c1noc2c1CCc1c-2cn(Cc2ccc(OC)cc2)c1-c1cc(OC)c(OC)c(OC)c1 | 25.3% (inactive)
14 | COc1ccc(C(=O)Cn2cnc3c(Nc4cc(C(=O)Nc5ccc(N6CCN(CCO)CC6)cc5)ccc4C)ncnc32)cc1 | 105% (inactive)
15 | COC(=O)CCCNS(=O)(=O)c1cc(C(=O)Nc2ccc(NC(=O)c3cc(S(=O)(=O)NCCCC(=O)OC)c(O)c(O)c3O)cc2)c(O)c(O)c1O | 83.3% (inactive)
16 | CN(CCNCc1ccccn1)CCNCc1ccccn1 | 5.04% (active)
17 | CCOC(=O)CSc1nnc(-c2cc3c([nH]c4ccccc43)c(-c3cccc(O)c3)n2)n1-c1ccc(C)cc1 | 15.1% (inactive)
18 | COc1ccc(/C=C/C(=O)c2ccc(Oc3ncnc4ccccc34)cc2)cc1OC | 82.1% (inactive)
19 | CC[C@@]1(O)C(=O)OCc2c1cc1n(c2=O)Cc2c-1nc1ccccc1c2/C=N/OC(C)(C)C | 23.6% (inactive)
20 | COc1ccc(Cn2cc(COc3ccc4c5ccnc(C)c5n(CCCc5ccccc5)c4c3)nn2)cc1 | 74.8% (inactive)

Row | Structure (SMILES) | growth
21 | COc1cc(/C=C2/Oc3cc4occc4c(OC)c3C2=O)ccc1OCC(=O)Nc1ccncc1 | 95.5% (inactive)
22 | Cc1ccc2oc(=O)cc(C3C(C#N)=C(N)Oc4c3ccc3ccccc43)c2c1 (stereo not given) | 55.6% (inactive)
23 | CCOC(=O)NNc1nncc2ccccc12 | 97.7% (inactive)
24 | O=C(O)c1ccc(-n2cc(/C=N/Nc3ccccc3F)c(-c3ccc(O)cc3)n2)cc1 | 74.8% (inactive)
25 | Cc1cccc(Cc2cnc(NC(=O)CCc3ccc(C)o3)s2)c1 | 21.9% (inactive)
26 | COc1ccc(-c2cc3ccc(N(C)C)cc3nc2N)c(F)c1 | 28.2% (inactive)
27 | O=C(O)c1cccc2oc(-c3ccccc3O)nc12 | 47.8% (inactive)
28 | OCc1cn(-c2ccc(Cl)cc2)nc1-c1ccc(O)cc1 | 96.5% (inactive)
29 | COC(=O)c1ccc2c(c1)Oc1ccc(Cl)cc1-c1cc(C)nn1-2 | 76% (inactive)
30 | COc1ccc(C2=NN(C(=O)COc3ccc(Cl)cc3)C(O)(c3cc(F)c(Cl)cc3Cl)C2)cc1 (stereo not given) | 75% (inactive)
31 | COc1ccc(Cl)cc1NC(=O)c1cc2c([nH]1)-c1nc(N)sc1CCC2 | 97.8% (inactive)
32 | O=C1CCC(c2c(O)cc(O)c3c(=O)c(O)c(-c4ccc(O)c(O)c4)oc23)N1 (stereo not given) | 93.3% (inactive)
33 | C#CC(=O)/C=C/CCCCCCC#CC(=O)CCC(=O)C#CCCCCCC/C=C/C(=O)C#C | 12.2% (inactive)
34 | CCCCCCCCCCCC(=O)OCCNC(=O)C[n+]1ccccc1 | 92.5% (inactive)
35 | CC1(C)CC(=O)C2=C(C1)OC1=C(C(=O)CC(C)(C)C1)C2c1ccc(OCc2cn(-c3ccc(F)cc3F)nn2)cc1 | 77.7% (inactive)
36 | COc1ccc(-c2nnc(SCC(=O)N3CCN(c4cc5c(cc4F)c(=O)c(C(=O)O)cn5C4CC4)CC3)o2)cc1OC | 59.2% (inactive)
37 | NC(CSC(c1ccccc1)(c1ccccc1)c1ccc(F)cc1)C(=O)O (stereo not given) | 15.8% (inactive)
38 | O=C(Cn1c2ccccc2c2ccncc21)N/N=C\c1ccc2ccccc2c1 | 13.8% (inactive)
39 | COc1ccc(-n2c(-c3ccc(NC(=O)CCCl)cc3)nnc2-c2cc(OC)c(OC)c(OC)c2)cc1 | 49.8% (inactive)
40 | COc1ccc(Cl)cc1NC(=O)c1cc2c([nH]1)-c1nc(NC(=O)C(C)(C)C)sc1CC2 | 61.4% (inactive)
